DAX1 inh-1: blocks DAX1 repression of SF-1 activated StAR promoter. HEK293T StAR-luciferase reporter, SF-1/DAX-1 repression relief. inhibition, % at 6.8 µM. 1.1% of 370,000 active. AID 652010;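 active means inhibition above the mean over all tested compounds plus 3 SD, cut at about 3.6% in these data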;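 further: 0% = DAX-1 cells with DMSO and 100% = cells lacking DAX-1 with DMSO; higher inhibition means more luminescence from relief of DAX-1 repression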
ssDAF12 agonist: activators of S. stercoralis DAF-12 nuclear receptor. HEK293 ssDAF-12/GRIP1 lit1-tk-luc reporter, luminescence; % of 3 µM dafachronic acid response. AID 652126. activation, % at 6.8 µM. 1% of 370,000 active;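 active means activation above the mean over all tested compounds plus 3 SD, cut at about 0.9% in these data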;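 further: 0% = DMSO-only wells and 100% = 3 µM delta7-dafachronic acid wells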
hgDAF-12 ag: activates the H. glycines DAF-12 receptor ligand-binding domain | activation, % at 6.8 µM | 1.8% of 370,000 active | AID 687014 | HEK293 GAL4-hgDAF12 UAS-luciferase reporter, agonist luminescence; normalized to butyrate control;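 active means activation above a cutoff set at the mean of all screened compounds plus 3 SD, cut at about 10% in these data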;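 further: 0% = DMSO wells and 100% = sodium butyrate wells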
DAX1 inh-2: NR0B1 (DAX1) inhibition | 0.99% of 340,000 active | inhibition, % at 6.75 µM | P51843 | HEK293 Gal4-DAX1 luciferase reporter, luminescence;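 active means inhibition above the mean over all tested compounds plus 3 SD, cut at about 4.2% in these data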;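 further: 0% = DAX1-transfected cells with DMSO and 100% = empty-vector control cells with DMSO; inhibition shows as a rise in luminescence from relieved DAX1 repression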
Target sequence (P51843 207-470 limits assumed): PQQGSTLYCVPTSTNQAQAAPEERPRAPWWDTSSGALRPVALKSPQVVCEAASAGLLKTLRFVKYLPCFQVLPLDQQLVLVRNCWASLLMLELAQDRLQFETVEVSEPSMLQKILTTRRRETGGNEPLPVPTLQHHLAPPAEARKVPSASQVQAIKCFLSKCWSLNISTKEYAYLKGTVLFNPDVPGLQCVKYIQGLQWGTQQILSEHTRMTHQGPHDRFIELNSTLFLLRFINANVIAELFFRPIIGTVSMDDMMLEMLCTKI
hcDAF-12 act: activates DAF-12 receptor from parasite H. contortus; AID 652067; activation, % at 6.8 µM; HEK293 hcDAF-12 lit1-tk-luc reporter, luminescence; 0% DMSO, 100% Δ7-dafachronic acid; 1.4% of 370,000 active;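 active means activation above the mean of all tested compounds plus 3 SD, cut at about 5.5% in these data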;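 further: 100% = response to 3 µM Δ7-dafachronic acid high control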
Starred values were filed as active, the others as inactive; . = no result shown. The list is not random: actives were taken first. Their share in the collection is about 4.1%.

SMILES | DAX1 inh-1 | ssDAF12 agonist | hgDAF-12 ag | DAX1 inh-2 | hcDAF-12 act
Cc1ccc(C(=O)NCC(=O)Nc2ccc3c(c2)CCC3)cc1 | 1.5 | -0.8 | 3.9 | 3.8 | 2.7
CSc1nc(/C=C2\C=Nc3ccccc32)c(O)n1C | -0.1 | 0.9* | 7.8 | 1.3 | 6.4*
CCc1ccc(N(C(=O)Cn2nnc(-c3ccccc3)n2)C(C(=O)NC2CCCCC2)c2ccccn2)cc1 (stereo not drawn) | 0.0 | -0.4 | 2.6 | 0.1 | 6.5*
COC(=O)c1ccc(NC(=S)N2CCN(CCO)CC2)cc1 | 0.2 | -1.6 | 0.2 | -1.2 | -2.8
c1csc(C2C3=C(Nc4ncnn42)c2ccccc2OC3)c1 (stereo not drawn) | -0.4 | 1.1* | -0.1 | 0.2 | 2.1
CCCCN1C(=O)N(c2ccc(Cl)cc2)C(C)(O)CC1(C)C (stereo not drawn) | 0.1 | -1.7 | 0.2 | 4.5* | -0.1
S=C(Nc1ccccc1Cl)N1CCCCCC1 | 0.2 | -0.7 | 0.8 | -0.9 | -0.1
COc1ccc2[nH]cc(C(=O)CCl)c2c1 | -1.8 | -0.9 | -0.1 | -3.7 | 0.0
COc1ccccc1CCn1cnc(-c2ccc(F)cc2)c1CC(C)C | -1.8 | -1.7 | -0.4 | . | -2.8
C[C@@H]1CN([C@@H](C)CO)C(=O)c2cc(NC(=O)c3ccncc3)ccc2O[C@@H](C)CCCCO[C@@H]1CN(C)C(=O)Cc1ccccc1 | 0.0 | 0.2 | 1.4 | 0.4 | 0.7
S=C(Nc1ccccc1)Nc1ccc(Br)cn1 | -0.5 | -1.1 | 0.9 | -1.4 | -2.5
COc1ccc(S[C@]2(C(=O)N3CCN(c4ncccn4)CC3)CC(=O)N(c3ccc4ccccc4c3)[C@@H]2c2ccc(OC)cc2)cc1 | 0.2 | -1.1 | -2.3 | . | -2.6
CSc1ncccc1C(=O)OCC(=O)c1cc(C)n(C)c1C | 2.3 | 0.5 | 4.1 | 4.3* | 6.4*
Cc1ccc(OC(=O)c2sc(Cl)nc2C)cc1C | -0.3 | -1.2 | -1.9 | 4.3* | -1.4
Cc1ccc(S(=O)(=O)NCC(=O)N2CCN(c3ccccn3)CC2)s1 | -1.5 | -1.4 | -3.4 | . | -0.6
CCc1ccc(O)c(-c2cc(C(=O)Nc3cccnc3)[nH]n2)c1 | 3.8* | -0.1 | 11.7* | 1.0 | 1.4
CC1=C(C(=O)Nc2ccc(CC(=O)NCc3ccccc3C)cc2)SCCO1 | -0.3 | -0.3 | 2.5 | 0.2 | -0.1
COC(=O)c1ccc(COc2ccc(/C=N/Nc3nc(C)cc(=O)[nH]3)cc2)cc1 | 0.8 | -0.9 | 5.3 | 5.8* | 1.7
CN(C)c1cccc2c1c(NC(=O)Nc1ccccc1)nn2C | -0.9 | -1.0 | -1.2 | 4.3* | -0.7
COc1ccc(CN(C)C(=O)c2cccc(C(=O)N(C)Cc3ccc(OC)cc3)c2)cc1 | -0.5 | -1.7 | -3.7 | -0.8 | -2.0
Cc1c(C(=O)NC2CC(=O)N(c3ccc4c(c3)OCCO4)C2)cccc1[N+](=O)[O-] (stereo not drawn) | -0.5 | -1.0 | 2.4 | -2.2 | 0.1
CC(C)(C)OC(=O)n1ccc2ccc(-c3ccc4cc[nH]c4c3)cc21 | 0.1 | -1.0 | 10.2 | . | -2.5
CCn1c(CNC(=O)Cc2ccc(OC)cc2)n[nH]c1=S | 4.1* | -1.6 | -0.1 | -0.7 | -1.4
O=C1OCC2=Nc3cccc4cccc(c34)N12 | 0.2 | -0.1 | -1.8 | . | -1.1
CCOc1ccc(C(=O)N2CCCC2)cc1 | -0.2 | -0.9 | 1.5 | -0.8 | 0.5
SMILES | DAX1 inh-1 | ssDAF12 agonist | hgDAF-12 ag | DAX1 inh-2 | hcDAF-12 act
Cc1cccc(CN2CCc3c([nH]c4ccccc34)C2CC(C)C)n1 (stereo not drawn) | -0.5 | 0.2 | -2.7 | 4.7* | 5.1
c1nc2nc3c(c(N4CCCC4)n2n1)CCCC3 | 0.2 | -1.1 | -1.9 | . | -1.0
COc1ccc(-c2cc3c(=O)n(CC(=O)NCc4ccc(F)cc4)ncn3n2)cc1 | -0.3 | -0.8 | 5.1 | 1.8 | -0.6
Cc1cc(Nc2cnc3ccccc3n2)n(-c2ccccc2)n1 | -1.1 | 1.9* | 0.2 | 0.3 | 4.4
Cc1c(C(=O)Nc2ccccc2F)sc2nc3n(c(=O)c12)CCC3 | 0.9 | 0.0 | 11.4* | 1.1 | 3.4
Cc1ccc(S(=O)(=O)N2[C@@H](Cc3ccccc3)CO[C@H]2CC(=O)c2cccs2)cc1 | 4.0* | 0.1 | -0.5 | . | -0.6
Nc1nc(-c2ccccc2)[nH]c(=O)c1N=O | -0.9 | -0.4 | 0.5 | 4.2* | -0.5

Bioassay records: PubChem BioAssay, The Scripps Research Institute Molecular Screening Center
